# Reference: PubChem BioAssay AID686915 (National Center for Advancing Translational Sciences (NCATS), 2013)
# Where “and” joins values, the source holds several entries; their conditions need not be identical. Equal values may be shown once. Records with an inconclusive call do not appear. Entries that show only a call come without a potency. Calls of active or inactive are those of the source. Calls follow the shape of the dose curve; as a rule, active = well fitted inhibition curve with a large enough effect; inconclusive = small, poorly fitted or top-dose-only effect; inactive = no such curve, though single readings can be large or run the other way.
# Assay: qHTS screen for inhibitors of ELG1-dependent DNA repair in human embryonic kidney (HEK293T) cells expressing luciferase-tagged ELG1: MMS Stimulated Assay for probe SAR
# Settings: HEK293T ELG1-luciferase reporter, 16 h; series mostly up to 46.1 µM
# Text: Cancer cells divide rapidly compared to normal cells in the body. During cell division, cancer cells need to duplicate their genome by DNA replication. The failure of genome duplication leads to cancer cells' death. Therefore, inhibitors of DNA replication could specifically kill cancer cells. Based on this concept, many chemotherapeutic agents were developed and have been used to treat cancer patients. However, there are a limited number of agents available in the clinical setting, and some of those that do exist have low efficacy and severe side effects. Therefore, if we can find the compounds that effectively block DNA replication either by directly damaging DNA or by inhibiting other cellular mechanisms, the options for cancer treatment will be broadened. With this in mind, we developed a quantitative high-throughput ELG1-luciferase reporter gene assay. Small molecules that specifically block ELG1 function in response to DNA damage can be identified by monitoring the suppression of luciferase activity. Since ELG1 defines a pathway for repairing DNA damage, agents blocking ELG1 function can be used to sensitize cancer cells to chemotherapeutic agents whose mechanism of action involves the induction of DNA damage. NIH Molecular Libraries Probe Production Network [MLPCN] NIH Chemical Genomics Center [NCGC] MLPCN Grant: R03 MH092164 Assay Provider: Kyungjae Myung, NHGRI, NIH
# ELG1-luc HEK293T cells will be seeded in 1536-well plates at a density of 2,000 cells / well. Approximately 5 hours after plating, compounds will be added to the plate by pin tool transfer and MMS will be added by FRD dispenser (final concentration of MMS = 10 µM). 16 hours following the addition of the compounds, luciferase activity will be measured using Amplight reagent.
row,Structure (SMILES),Potency
1,Fc1cc(Nc2nc(-c3ccncc3)nc3ccccc23)ccc1OCC(F)(F)F,inactive
2,Cc1ccc(Nc2nc(-c3ccncc3)nc3ccccc23)cc1F,inactive
3,Cc1noc(C)c1-c1ccc(Nc2nc(-c3ccncc3)nc3ccccc23)cc1F,18.7 µM (active)
4,CCOC(=O)c1ccc2c(c1)c(C(C)=O)c(C)n2-c1ccc(OC)cc1,inactive
5,Fc1cc(Nc2nc(-c3ccncc3)nc3ccccc23)ccc1-c1ccnc(C(F)(F)F)c1,inactive
6,c1ccc2c(Nc3ccn[nH]3)nc(-c3ccncc3)nc2c1,4.69 µM (active)
7,COc1ccc(Nc2nc(-c3ccncc3)nc3ccccc23)cc1F,inactive
8,Fc1cc(Nc2nc(-c3ccncc3)nc3ccccc23)ccc1-c1cccc(C(F)(F)F)c1,18.7 µM (active)
9,COc1cc(-c2nc(Nc3ccc(F)c(F)c3)c3ccccc3n2)c(F)cn1,8.33 µM (active)
10,O=[N+]([O-])c1ccc(-c2nc(Nc3ccc(F)c(F)c3)c3ccccc3n2)cc1,inactive
11,Fc1cc(Nc2nc(-c3ccncc3)nc3ccccc23)ccc1-c1cncnc1,inactive
12,Cc1cnccc1-c1nc(Nc2ccc(F)c(F)c2)c2ccccc2n1,inactive
13,Fc1cc(Nc2nc(-c3ccncc3)nc3ccccc23)ccc1-c1cc(F)c(F)c(F)c1,inactive
14,Fc1ccc(-c2nc(-c3ccncc3)nc3ccccc23)cc1F,inactive
15,Cc1cc(-c2nc(Nc3ccc(F)c(F)c3)c3ccccc3n2)cc(C)n1,inactive
16,N#Cc1cnccc1-c1nc(Nc2ccc(F)c(F)c2)c2ccccc2n1,5.26 µM (active)
17,COc1cc(Nc2nc(-c3ccncc3)nc3ccccc23)ccc1N1CCN(C)CC1,inactive
18,COc1cc(Nc2nc(-c3ccncc3)nc3ccccc23)ccc1NS(C)(=O)=O,inactive
19,Fc1ccc(Nc2nc(-c3ccncc3)nc3ccccc23)cc1F,inactive
20,Cc1cc(-c2nc(Nc3ccc(F)c(F)c3)c3ccccc3n2)ccn1,inactive

row,Structure (SMILES),Potency
1,Fc1cc(Nc2nc(-c3ccncc3)nc3ccccc23)ccc1C(F)(F)F,8.33 µM (active) and 13.2 µM (active)
2,Fc1cc(Nc2nc(-c3ccncc3)nc3ccccc23)ccc1-c1cn[nH]c1,inactive
3,COc1nccc(-c2nc(Nc3ccc(F)c(F)c3)c3ccccc3n2)c1Cl,inactive
4,Fc1cccc(-c2ccc(Nc3nc(-c4ccncc4)nc4ccccc34)cc2F)c1,inactive
5,Fc1ccc(Nc2nc(-c3ccnc(C(F)(F)F)c3)nc3ccccc23)cc1F,18.7 µM (active)
6,Nc1cc(-c2nc(Nc3ccc(F)c(F)c3)c3ccccc3n2)ccn1,inactive
7,CSc1ccccc1-c1ccc(Nc2nc(-c3ccncc3)nc3ccccc23)cc1F,18.7 µM (active)
8,Fc1cc(Nc2nc(-c3ccncc3)nc3ccccc23)ccc1-c1cccnc1,inactive
9,Fc1cc(Nc2nc(-c3ccncc3)nc3ccccc23)ccc1-n1cncn1,inactive
10,Cc1nc2ccc(Nc3nc(-c4ccncc4)nc4ccccc34)cc2s1,inactive
11,N#Cc1cc(-c2nc(Nc3ccc(F)c(F)c3)c3ccccc3n2)ccn1,inactive
12,COc1ccc(-n2c(C)c(C(C)=O)c3ccccc32)cc1,7.43 µM (active) and 6.62 µM (active)
13,COc1ccc(-c2nc(Nc3ccc(F)c(F)c3)c3ccccc3n2)cc1,inactive
14,COc1ccc(-c2ccc(Nc3nc(-c4ccncc4)nc4ccccc34)cc2F)cc1F,inactive
15,Fc1cc(Nc2nc(-c3ccncc3)nc3ccccc23)ccc1-c1cccc(OC(F)(F)F)c1,23.5 µM (active)
16,CN1CCN(c2cc(-c3nc(Nc4ccc(F)c(F)c4)c4ccccc4n3)ccn2)CC1,23.5 µM (active)
17,COc1cc(-c2nc(Nc3ccc(F)c(F)c3)c3ccccc3n2)ccn1,inactive
18,COc1cc(Nc2nc(-c3ccncc3)nc3ccccc23)ccc1F,23.5 µM (active) and 20.9 µM (active)
19,Fc1ccc(Nc2nc(-c3ccncc3Cl)nc3ccccc23)cc1F,inactive
20,Fc1cc(-c2nc(Nc3ccc(F)c(F)c3)c3ccccc3n2)ccn1,inactive
